# PubChem BioAssay AID1159580 (chemical genetic matrix, 2015)
# The campaign covered roughly 5,500 compounds. About 2,000 (36%) were called active. Inconclusive results (about 18%) are left out. The list shows a part of the results. A number with no mark means an inactive call. No stated cut-off is given here; in the data, active means normalized growth mostly below about 0.91 (no sharp cut-off); inconclusive means no clear call, values can overlap the other calls; inactive means mostly above about 0.92.
# Assay: chemical genetic growth profiling, strain panel (AID 1159580);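 further: tested at 20 µM; growth read once vehicle control cultures reached saturation at 30 °C; 1 = growth at the plate median or of vehicle wells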
# Details: growth OD
# [1] = S. cerevisiae deletion strains, locus YDL101C, strain DUN1, stronger effect = lower value
# [2] = S. cerevisiae deletion strains, locus YHR030C, strain SLT2, stronger effect = lower value
# [3] = S. cerevisiae deletion strains, locus YAL013W, strain DEP1, stronger effect = lower value
# [4] = S. cerevisiae deletion strains, locus YBR229C, strain ROT2, stronger effect = lower value
# [5] = S. cerevisiae deletion strains, locus YDR150W, strain NUM1, stronger effect = lower value
# [6] = S. cerevisiae deletion strains, locus YEL061C, strain CIN8, stronger effect = lower value
# [7] = S. cerevisiae deletion strains, locus YGR078C, strain PAC10, stronger effect = lower value
# [8] = S. cerevisiae deletion strains, locus YGR229C, strain SMI1, stronger effect = lower value
# [9] = S. cerevisiae deletion strains, locus YHR087W, strain rtc3, stronger effect = lower value
# [10] = S. cerevisiae deletion strains, locus YJL187C, strain SWE1, stronger effect = lower value
# [11] = S. cerevisiae deletion strains, locus YJR043C, strain POL32, stronger effect = lower value
# [12] = S. cerevisiae deletion strains, locus YJR075W, strain HOC1, stronger effect = lower value
# [13] = S. cerevisiae deletion strains, locus YKL190W, strain CNB1, stronger effect = lower value
# [14] = S. cerevisiae deletion strains, locus YLR039C, strain RIC1, stronger effect = lower value
# [15] = S. cerevisiae deletion strains, locus YLR058C, strain SHM2 (second series), stronger effect = lower value
# [16] = S. cerevisiae deletion strains, locus YLR085C, strain ARP6, stronger effect = lower value
# [17] = S. cerevisiae deletion strains, locus YLR262C, strain YPT6, stronger effect = lower value
# [18] = S. cerevisiae deletion strains, locus YML094W, strain GIM5, stronger effect = lower value
# [19] = S. cerevisiae deletion strains, locus YMR219W, strain ESC1, stronger effect = lower value
# [20] = S. cerevisiae deletion strains, locus YMR263W, strain SAP30, stronger effect = lower value
# [21] = S. cerevisiae deletion strains, locus YNL153C, strain GIM3, stronger effect = lower value
# [22] = S. cerevisiae deletion strains, locus YNL298W, strain CLA4 (second series), stronger effect = lower value
# [23] = S. cerevisiae deletion strains, locus YNL322C, strain KRE1, stronger effect = lower value
# [24] = S. cerevisiae deletion strains, locus YNR030W, strain Alg12, stronger effect = lower value
# [25] = S. cerevisiae deletion strains, locus YPL055C, strain LGE1, stronger effect = lower value
# [26] = S. cerevisiae deletion strains, locus YPL241C, strain CIN2, stronger effect = lower value
# [27] = S. cerevisiae deletion strains, locus YPR135W, strain CTF4, stronger effect = lower value
# [28] = S. cerevisiae strains, strain wild type, stronger effect = lower value
smiles,measurement,setting,value
O=C(Nc1cc2ccccc2s1)N1CCN(Cc2c(F)cccc2Cl)CC1,normalized growth,"S. cerevisiae deletion strains, locus YAR019C, strain CDC15, stronger effect = lower value",0.994
same,normalized growth,"S. cerevisiae deletion strains, locus YBL105C, strain PKC1, stronger effect = lower value",0.974
same,normalized growth,"S. cerevisiae deletion strains, locus YBR135W, strain CKS1, stronger effect = lower value",0.986
same,normalized growth,"S. cerevisiae deletion strains, locus YBR136W, strain MEC1, stronger effect = lower value",0.973
same,normalized growth,"S. cerevisiae deletion strains, locus YBR160W, strain CDC28, stronger effect = lower value",0.972
same,normalized growth,"S. cerevisiae deletion strains, locus YDL017W, strain CDC7, stronger effect = lower value",0.983
same,normalized growth,"S. cerevisiae deletion strains, locus YDL028C, strain MPS1, stronger effect = lower value",0.988
same,normalized growth,[1],0.982
same,normalized growth,"S. cerevisiae deletion strains, locus YDL108W, strain KIN28, stronger effect = lower value",0.989
same,normalized growth,"S. cerevisiae deletion strains, locus YDL132W, strain cdc53, stronger effect = lower value",0.983
same,normalized growth,"S. cerevisiae deletion strains, locus YDL214C, strain PRR2, stronger effect = lower value",0.938
same,normalized growth,"S. cerevisiae deletion strains, locus YDR052C, strain DBF4, stronger effect = lower value",0.986
same,normalized growth,"S. cerevisiae deletion strains, locus YDR054C, strain cdc34, stronger effect = lower value",0.968
same,normalized growth,"S. cerevisiae deletion strains, locus YDR226W, strain ADK1, stronger effect = lower value",0.979
same,normalized growth,"S. cerevisiae deletion strains, locus YDR477W, strain SNF1, stronger effect = lower value",0.943
same,normalized growth,"S. cerevisiae deletion strains, locus YER123W, strain YCK3, stronger effect = lower value",0.946
same,normalized growth,"S. cerevisiae deletion strains, locus YER133W, strain GLC7, stronger effect = lower value",0.95
same,normalized growth,"S. cerevisiae deletion strains, locus YFL009W, strain cdc4, stronger effect = lower value",0.981
same,normalized growth,"S. cerevisiae deletion strains, locus YFL029C, strain CAK1, stronger effect = lower value",0.984
same,normalized growth,"S. cerevisiae deletion strains, locus YFR003C, strain YPI1, stronger effect = lower value",0.983
same,normalized growth,"S. cerevisiae deletion strains, locus YFR019W, strain FAB1, stronger effect = lower value",0.958
same,normalized growth,"S. cerevisiae deletion strains, locus YFR028C, strain CDC14, stronger effect = lower value",0.988
same,normalized growth,"S. cerevisiae deletion strains, locus YGR040W, strain KSS1, stronger effect = lower value",0.925
same,normalized growth,"S. cerevisiae deletion strains, locus YGR052W, strain FMP48, stronger effect = lower value",0.986
same,normalized growth,"S. cerevisiae deletion strains, locus YGR092W, strain DBF2, stronger effect = lower value",0.972
same,normalized growth,[2],0.938
same,normalized growth,"S. cerevisiae deletion strains, locus YHR079C, strain IRE1, stronger effect = lower value",0.934
same,normalized growth,"S. cerevisiae deletion strains, locus YHR082C, strain KSP1, stronger effect = lower value",0.982
same,normalized growth,"S. cerevisiae deletion strains, locus YHR205W, strain SCH9, stronger effect = lower value",0.972
same,normalized growth,"S. cerevisiae deletion strains, locus YIL147C, strain SLN1, stronger effect = lower value",0.982
same,normalized growth,"S. cerevisiae deletion strains, locus YJL095W, strain BCK1, stronger effect = lower value",0.927
same,normalized growth,"S. cerevisiae deletion strains, locus YJL128C, strain PBS2, stronger effect = lower value",0.965
same,normalized growth,"S. cerevisiae deletion strains, locus YJL157C, strain FAR1, stronger effect = lower value",0.913
same,normalized growth,"S. cerevisiae deletion strains, locus YJR016C, strain ILV3, stronger effect = lower value",0.997
same,normalized growth,"S. cerevisiae deletion strains, locus YJR066W, strain TOR1 (second series), stronger effect = lower value",0.904
same,normalized growth,"S. cerevisiae deletion strains, locus YJR066W, strain TOR1, stronger effect = lower value",0.979
same,normalized growth,"S. cerevisiae deletion strains, locus YKL048C, strain ELM1, stronger effect = lower value",0.983
same,normalized growth,"S. cerevisiae deletion strains, locus YKL067W, strain YNK1, stronger effect = lower value",0.946
same,normalized growth,"S. cerevisiae deletion strains, locus YKL101W, strain HSL1, stronger effect = lower value",0.918
same,normalized growth,"S. cerevisiae deletion strains, locus YKL193C, strain SDS22, stronger effect = lower value",0.986
same,normalized growth,"S. cerevisiae deletion strains, locus YKL203C, strain TOR2, stronger effect = lower value",0.975
same,normalized growth,"S. cerevisiae deletion strains, locus YLR113W, strain HOG1, stronger effect = lower value",0.853 (active)
same,normalized growth,"S. cerevisiae deletion strains, locus YLR133W, strain CKI1, stronger effect = lower value",0.928
same,normalized growth,"S. cerevisiae deletion strains, locus YLR403W, strain SFP1, stronger effect = lower value",0.906
same,normalized growth,"S. cerevisiae deletion strains, locus YML070W, strain DAK1, stronger effect = lower value",0.915
same,normalized growth,"S. cerevisiae deletion strains, locus YMR001C, strain CDC5, stronger effect = lower value",0.984
same,normalized growth,"S. cerevisiae deletion strains, locus YMR205C, strain PFK2 (second series), stronger effect = lower value",0.95
same,normalized growth,"S. cerevisiae deletion strains, locus YMR277W, strain FCP1, stronger effect = lower value",0.983
same,normalized growth,"S. cerevisiae deletion strains, locus YNL006W, strain LST8, stronger effect = lower value",0.989
same,normalized growth,"S. cerevisiae deletion strains, locus YNL020C, strain ARK1, stronger effect = lower value",0.928
same,normalized growth,"S. cerevisiae deletion strains, locus YNL161W, strain CBK1, stronger effect = lower value",0.988
same,normalized growth,"S. cerevisiae deletion strains, locus YNL183C, strain NPR1, stronger effect = lower value",0.944
same,normalized growth,"S. cerevisiae deletion strains, locus YNL207W, strain RIO2, stronger effect = lower value",0.976
same,normalized growth,"S. cerevisiae deletion strains, locus YNL222W, strain SSU72, stronger effect = lower value",0.988
same,normalized growth,"S. cerevisiae deletion strains, locus YNL307C, strain MCK1 (second series), stronger effect = lower value",0.961
same,normalized growth,"S. cerevisiae deletion strains, locus YOL078W, strain AVO1, stronger effect = lower value",0.982
same,normalized growth,"S. cerevisiae deletion strains, locus YOL136C, strain PFK27, stronger effect = lower value",0.911
same,normalized growth,"S. cerevisiae deletion strains, locus YOR061W, strain CKA2, stronger effect = lower value",0.952
same,normalized growth,"S. cerevisiae deletion strains, locus YOR119C, strain RIO1, stronger effect = lower value",0.993
same,normalized growth,"S. cerevisiae deletion strains, locus YOR231W, strain MKK1, stronger effect = lower value",0.877
same,normalized growth,"S. cerevisiae deletion strains, locus YOR329C, strain SCD5, stronger effect = lower value",0.972
same,normalized growth,"S. cerevisiae deletion strains, locus YPL031C, strain PHO85, stronger effect = lower value",0.942
same,normalized growth,"S. cerevisiae deletion strains, locus YPL153C, strain RAD53, stronger effect = lower value",0.917
same,normalized growth,"S. cerevisiae deletion strains, locus YPL204W, strain HRR25, stronger effect = lower value",0.915
same,normalized growth,"S. cerevisiae deletion strains, locus YPL209C, strain IPL1, stronger effect = lower value",0.976
same,normalized growth,"S. cerevisiae deletion strains, locus YPL256C, strain CLN2, stronger effect = lower value",0.888
same,normalized growth,"S. cerevisiae deletion strains, locus YPR025C, strain CCL1, stronger effect = lower value",0.986
same,normalized growth,"S. cerevisiae deletion strains, locus YPR106W, strain ISR1, stronger effect = lower value",0.962
same,normalized growth,"S. cerevisiae deletion strains, locus YPR111W, strain DBF20, stronger effect = lower value",0.962
same,normalized growth,"S. cerevisiae deletion strains, strain NNK1, stronger effect = lower value",0.972
same,normalized growth,"S. cerevisiae deletion strains, strain TSCII, stronger effect = lower value",0.986
O=C(Nc1ccccc1)N1CCN(C(c2ccccc2)c2ccccc2)CC1,normalized growth,[3],0.988
same,normalized growth,[4],0.992
same,normalized growth,[1],0.994
same,normalized growth,"S. cerevisiae deletion strains, locus YDL134C, strain PPH21, stronger effect = lower value",1.01
same,normalized growth,[5],1
same,normalized growth,[6],0.997
same,normalized growth,[7],1
same,normalized growth,[8],1
same,normalized growth,[2],0.963
same,normalized growth,[9],0.993
same,normalized growth,[10],1.01
same,normalized growth,[11],0.978
same,normalized growth,[12],1.02
same,normalized growth,[13],0.989
same,normalized growth,[14],0.992
same,normalized growth,[15],0.991
same,normalized growth,[16],1.06
same,normalized growth,[17],0.985
same,normalized growth,[18],1.04
same,normalized growth,[19],1.01
same,normalized growth,[20],0.989
same,normalized growth,[21],0.994
same,normalized growth,[22],0.966
same,normalized growth,[23],1
same,normalized growth,[24],0.986
same,normalized growth,[25],1.08
same,normalized growth,[26],1.03
same,normalized growth,[27],0.902
same,normalized growth,[28],0.973
O=C1C(c2ccc(Br)cc2)=C(O)c2ccccc21,normalized growth,[3],0.981
same,normalized growth,[4],0.912 (active)
same,normalized growth,[1],0.953
same,normalized growth,[5],0.958
same,normalized growth,[6],0.99
same,normalized growth,[7],0.915 (active)
same,normalized growth,[8],0.952
same,normalized growth,[2],0.849
same,normalized growth,[9],0.868 (active)
same,normalized growth,[10],0.913 (active)
same,normalized growth,[11],0.978
same,normalized growth,[12],0.851 (active)
same,normalized growth,[13],0.983
same,normalized growth,[14],0.974
same,normalized growth,[15],0.893 (active)
same,normalized growth,[16],0.982
same,normalized growth,[17],0.957
same,normalized growth,[18],0.983
same,normalized growth,[19],0.896 (active)
same,normalized growth,[20],1.02
same,normalized growth,[21],0.966
same,normalized growth,[22],0.994
same,normalized growth,[23],0.938 (active)
same,normalized growth,[24],0.989
same,normalized growth,"S. cerevisiae deletion strains, locus YOL006C, strain TOP1, stronger effect = lower value",1.01
same,normalized growth,[25],0.928
same,normalized growth,[26],1.03
same,normalized growth,[27],0.942
same,normalized growth,[28],0.979
